High-throughput results deposited in PubChem by National Center for Advancing Translational Sciences (NCATS).
Hits are enriched below; roughly 11% of the tested compounds scored in any of these assays.
MCF10A rereplic: DNA re-replication induction in MCF 10a cells | AID 624296 | 350,000 tested, 2.9% active | Potency, µM (top dose mostly 46.1 µM), for the others: at the top dose activity, positive = re-replication, most hits filed as activators | MCF 10A DNA re-replication, Hoechst nuclear intensity, 48 h; further: potency means the concentration at half of the fitted maximal effect; % of control where 0% means no effect; nearly all actives have a fitted effect of over 50% in size
Gal4-VP16 FLuc: counter-screen for ROR gamma inhibitors: Gal4-VP16 reporter | Drosophila S2 Gal4-VP16 UAS-luciferase, luminescence, 20 h | Potency, µM (top dose mostly 53.6 µM), for the others: top-dose activity, negative = inhibition, usual class: inhibitors | 310,000 tested, 3.5% active | AID 2546;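 further: Gal4-VP16 expression switched on by copper sulfate through the metallothionein promoter; potency means the concentration at half of the fitted maximal effect; on the % scale 0 is the no-effect control and ±100 the full control effect; nearly all actives have a fitted effect of over 50% in size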
IL1B secr inh: blocks inflammasome-driven IL-1 beta release; THP-1 LPS/ATP IL-1B secretion, AlphaLISA, 16 h; active compounds read low; activity change, % at 57.5 µM; 360,000 tested, 4.7% active; in the data active means activity change below about -50%; inconclusive means mostly about -30% to -49%; further: on the % scale 0 is the no-effect control and ±100 the full control effect
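THP-1 cells pretreated 1 hr with compounds (up to 57.5 uM final), then stimulated with LPS (250 ng/mL final) plus ATP (1.25 mM final); secreted IL-1B measured by AlphaLISA after 16 hr, decreased signal indicating inhibition.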
RORgamma inh: inhibitors of mouse ROR gamma transcriptional activity | AID 2551 | Drosophila S2 Gal4-RORgamma UAS-luciferase reporter, 20 h | P51450 | Potency, µM (doses to about 53.6 µM), for the others: at the top dose activity change, negative = inhibition, hits mostly inhibitors | 310,000 tested, 5.4% active; further: potency means the concentration at half of the fitted maximal effect; on the % scale 0 is the no-effect control and ±100 the full control effect; nearly all actives have a fitted effect of over 60% in size
Target sequence (P51450 whole entry, looked up, the tested form may be a part): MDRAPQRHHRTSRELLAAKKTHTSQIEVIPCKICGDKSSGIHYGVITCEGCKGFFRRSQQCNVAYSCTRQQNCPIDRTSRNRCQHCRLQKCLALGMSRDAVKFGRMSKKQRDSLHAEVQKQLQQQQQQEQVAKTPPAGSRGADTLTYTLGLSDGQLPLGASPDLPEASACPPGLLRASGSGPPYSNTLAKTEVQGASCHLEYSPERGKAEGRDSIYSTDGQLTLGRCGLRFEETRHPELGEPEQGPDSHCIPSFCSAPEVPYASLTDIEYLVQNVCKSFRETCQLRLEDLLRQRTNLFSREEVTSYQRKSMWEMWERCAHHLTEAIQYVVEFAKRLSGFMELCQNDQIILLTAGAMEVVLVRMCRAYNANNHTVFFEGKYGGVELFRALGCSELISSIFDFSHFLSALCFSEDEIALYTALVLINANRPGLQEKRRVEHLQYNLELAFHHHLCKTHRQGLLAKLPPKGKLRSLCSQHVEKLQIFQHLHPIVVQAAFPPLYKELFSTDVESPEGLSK
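In this cell-based reporter format, copper sulfate (700 uM final) drives Gal4–ROR gamma fusion expression from a metallothionein promoter in Drosophila Schneider cells; compounds preincubated 1 hr, reporter read after 20 hr at ambient temperature.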
SW480 rerep: induces DNA re-replication in SW480 colon adenocarcinoma cells; 340,000 tested, 1.8% active; SW480 DNA re-replication, Hoechst DNA content imaging, 48 h; Potency, µM (series often up to 46.1 µM), inactives show at the highest dose re-replication activation, most hits filed as activators; further: potency means the concentration at half of the fitted maximal effect; % of control where 0% means no effect; nearly all actives have a fitted effect of over 55% in size
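250 cells/well; 23 nL cpd via pin tool; 48 hr, 37 C, 5% CO2; Hoechst 40 min; imager read of total nuclear intensity, ex 405/em 500-530 nm.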
Starred values were filed as active, the others as inactive; u = inconclusive; x = no result shown; ! = not confirmed by another sample; [ ] = dose if it differs, or a comment. Unless noted, the call rests on the fitted dose curve; in most records, active means well fitted curve in the direction sought with a large enough effect; inconclusive means small, poorly fitted or top-dose-only effect, or another doubt; inactive means no such curve, though single readings can be large; an effect the other way counts as inactive or inconclusive.

SMILES	MCF10A rereplic	Gal4-VP16 FLuc	IL1B secr inh	RORgamma inh	SW480 rerep
CCCCN1C(=O)/C(=C/C=C2\N(C)c3ccccc3C2(C)C)SC1=S	x	0.7%	x	-6.2%	x
O=C(NNc1ccccc1)C(CCO)C(=O)NNc1ccccc1	11.6µM*	-2.8%	-2.9	-2.0%	u
C=C1c2ccccc2O[C@H](C(=O)OCC)[C@@H]1C1CCCCC1 (tested in a mixture with another compound)	x	-0.2%	x	8.2%	x
Cn1c(/C(C#N)=C/c2ccc(O)cc2)nc2ccccc21	-1.3%	-10.2%	-19.8	43.7%	-8.5%
COC(=O)Nc1ccc(S(=O)(=O)N2CCCc3cccc(O)c32)cc1	13µM*	6.0%	56.0	-2.8%	25.9µM*
O=C(Nc1nc(-c2cccs2)cs1)c1ccc(Cl)s1	109.2%	u	-15.7	u	5.0%
C=CC[C@@H](CC(=O)N(CCO)Cc1ccccc1)C(=O)N[C@@H](COC(=O)[C@@H](CC=C)CC(=O)OC(C)(C)C)Cc1c[nH]c2ccccc12	u	x	-62.3*	x	3.1%
O=S(=O)(NCCc1ccccc1)c1cnc(Cl)c(Br)c1	12.7%	x	-89.6*	x	2.8%
O=C(COC(=O)c1ccc(Cl)nc1)Nc1nnc(-c2ccccc2)o1	13.7%	x	0.0	x	-1.0%
Cc1ccc(OCCNCc2ccccc2)c(C)c1	12.1%	6.9%	-7.5	-8.8%	u
CCCCCCC(=O)N1CCC(c2nc3c(nnn3Cc3ccccc3Cl)c(=O)[nH]2)CC1	0.5%	15.8µM*	-15.6	7.08µM*	14.8%
COc1ccc(C(=O)NCC(C)(C)SCc2c(C)cc(C)cc2C)cc1	-14.6%	u	-72.1*	u	-6.9%
COc1cc(/C=C/c2nnc3c4ccccc4ncn23)cc(OC)c1OC	u	u	u	u	-9.6%
CN(C)c1ccc(/C=N/NC(=O)c2sccc2-n2cccc2)cc1	-47.8%	u	-5.0	11.2µM*	0.1%
O=C(N/N=C/c1cc(Cl)ccc1O)c1ccc(Br)cc1	13.8%	u	47.1	2.82µM*	1.64µM*
N=c1c(C(=O)NCc2ccco2)cc2c(=O)n3ccccc3nc2n1Cc1ccccc1	18.4µM*	-2.3%	41.5	14.9%	14.6µM*
CCc1ncc(CN2CCCC(C(=O)Nc3cccc(-c4ccc(F)cc4)c3)C2)cn1 (configuration not stated)	12.6%	1.5%	-12.4	u	10.1%
Cc1ccc(C(=O)OCC(=O)N2CCC(C)CC2)cc1S(=O)(=O)N1CCOCC1	x	x	4.8	x	x
Cc1ccc(CN(C(=O)c2csnn2)C(C(=O)NC2CCCC2)c2cccnc2)cc1 (configuration not stated)	-0.5%	-2.7%	-17.0	3.1%	u
COc1ccc(-n2nc(C(=O)Nc3ccc(OC)c(OC)c3)c3c4ccccc4n(C)c3c2=O)cc1	u	-2.1%	92.6	24.3%	16.4µM*
Cc1cc(Br)ccc1SCC(=O)OCC(O)=C(C#N)c1nc2ccccc2[nH]1	-2.5%	x	-102.0*	x	u
CCOc1cccc(-c2c(C(=O)N/N=C/c3ccsc3)nnn2-c2nonc2N)c1	3.7%	25.1µM*	12.6	11.2µM*	-4.8%
COC(=O)[C@H]1C[C@H]2[C@@H]3CC[C@H]4C[C@@H](OC)CC[C@]4(C)[C@H]3CC[C@]2(C)[C@@]2(CCCO2)O1	u	x	-3.9	x	3.2%
O=C(CCCOc1ccc(Cl)cc1Cl)N/N=C/c1ccccc1O	u	-82.7%	0.0	8.91µM*	u
COc1ccc(NC(=O)c2cc3ccccc3oc2=O)cc1	x	x	9.3	x	x
SMILES	MCF10A rereplic	Gal4-VP16 FLuc	IL1B secr inh	RORgamma inh	SW480 rerep
CC(C)n1cc(/C=N\NC(=O)c2cc3c(ccc4ccccc43)o2)c2ccccc21	u	-24.6%	-24.7	u	1.1%
O=C(O)CC/C(=N/Nc1ncc(C(F)(F)F)cc1Cl)C(=O)O	-3.0%	u	30.0	12.6µM*	-7.6%
Cc1ccc2nc(-c3ccc(NC(=O)CN4C(=O)c5ccccc5C4=O)cc3)sc2c1	16.4µM*	u	33.1	u	20.6µM*
CCOC(=O)[C@]12CCCC=C1N(Cc1cccc3ccccc13)C(=O)[C@H](CC(=O)N1CCN(C(=O)C3CC3)CC1)C2	x	x	-11.7	x	x
N#Cc1ccc(C(=O)Nc2cc(S(=O)(=O)Nc3ccc(Cl)cc3)ccc2N2CCCCC2)cc1	1.3%	u	33.6	36.2%	0.3%
O=C(/C=C1\C(=O)Nc2ccccc21)/C=C1\C(=O)Nc2ccccc21	u	10µM*	-2.1	12.6µM*	u
O=S(=O)(c1ccccc1)N1CCC[C@@]2(CCN(Cc3cc(C(F)(F)F)cc(C(F)(F)F)c3)C2)C1	x	-4.3%	x	11.2%	x
CC(C)c1ccc2c(c1)CC[C@H]1[C@](C)(CN)CCC[C@]21C	4.2%	u	-108.5*!	11.2µM*	u
COc1ccccc1C1c2ccc3ccccc3c2Oc2ncn(CCN(C)C)c(=N)c21 (configuration not stated)	9.2µM*	-27.0%	-97.6*	10µM*	u
Cc1ccc(C(=O)Nc2nc(=O)n(C(=O)C3CC3)s2)cc1	9.1%	0.7%	u	19.2%	-3.9%
Cc1ccc(NC(=O)c2ccc(Cl)c(S(=O)(=O)N3CCCC3)c2)nc1	11.4%	x	-15.0	x	-1.2%
C[C@H]1COc2cc(N3CCC[C@H]3CO)ccc2S(=O)(=O)N1	x	x	0.0	x	x
CC(=O)Oc1ccc(OC(C)=O)c(SCCCCCCl)c1	u	-6.1%[10 µM]	-62.9*	u	u
CCN(C(=O)COC(=O)/C(=C/c1ccccc1)n1nnnc1C)C1CCCCC1	u	x	-96.6*	x	u
COc1ccc(-c2noc(CCC(=O)NC3CCCCC3)n2)cc1	-0.6%	13.7%	0.0	23.8%	u
CS(=O)(=O)c1cccc(C(=O)OCC(=O)NC(=O)Nc2ccccc2F)c1	-1.3%	x	13.5	x	2.5%
Oc1ccccc1N=Cc1c(O)ccc2oc3c(c12)CCCC3	u	10µM*	26.4	3.16µM*	2.4%
Cc1ccc(S(=O)(=O)Nc2cccc(C(=O)NCC3(N4CCCCC4)CCCCC3)c2)cc1F	-18.3%	x	u	x	-16.6%
O=C(OCc1ccc(O)cc1)c1c(-c2ccsc2)oc2ccc(N3CCOCC3)cc12	20.6µM*	-0.5%	-12.5	39.6%	20.6µM*
CC(O)(c1cccc(F)c1)c1nc(-c2ccc3ccccc3c2)cs1 (configuration not stated)	x	x	0.0	x	x
CN(C)c1ncc2nc(-c3ccccc3)c(=O)n(CCC#N)c2n1	x	2.0%	x	-4.9%	x
S=C(Nc1ccc(Cl)c(Cl)c1)NN1CCOCC1	-7.8%	10µM*	2.2	7.94µM*	15.1%
Cc1ccc(N(C(=O)c2csnn2)C(C(=O)NC(C)(C)C)c2ccncc2)cc1 (configuration not stated)	9.2µM*	7.5%	12.1	7.5%	18.4µM*
COc1ccc(N=C2C(=O)N3c4c(cccc42)C(C)=CC3(C)C)cc1	20.6µM*	-1.6%	46.0	-27.9%	20.6µM*
